Assay outcomes deposited in PubChem BioAssay by several laboratories.
Keap1 Nrf2 FP: Keap1-Nrf2 protein-protein interaction inhibitors, primary screen, biochemical, fluorescence polarization, single point. Kelch-like ECH-associated protein 1 (Homo sapiens), Q14145. Keap1 Kelch-Nrf2 peptide fluorescence polarization, 1536-well. inhibition, % at 9.4 µM. hit rate 0.15% among 340,000; in the data active = inhibition above about 12%;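 also: human Keap1 Kelch domain with fluorescein labeled Nrf2 9mer peptide probe; 0% = neutral control wells and 100% = peptide positive control; higher means more block of Keap1 binding to Nrf2 peptide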
Target sequence (Q14145 whole entry, looked up, the tested form may be a part): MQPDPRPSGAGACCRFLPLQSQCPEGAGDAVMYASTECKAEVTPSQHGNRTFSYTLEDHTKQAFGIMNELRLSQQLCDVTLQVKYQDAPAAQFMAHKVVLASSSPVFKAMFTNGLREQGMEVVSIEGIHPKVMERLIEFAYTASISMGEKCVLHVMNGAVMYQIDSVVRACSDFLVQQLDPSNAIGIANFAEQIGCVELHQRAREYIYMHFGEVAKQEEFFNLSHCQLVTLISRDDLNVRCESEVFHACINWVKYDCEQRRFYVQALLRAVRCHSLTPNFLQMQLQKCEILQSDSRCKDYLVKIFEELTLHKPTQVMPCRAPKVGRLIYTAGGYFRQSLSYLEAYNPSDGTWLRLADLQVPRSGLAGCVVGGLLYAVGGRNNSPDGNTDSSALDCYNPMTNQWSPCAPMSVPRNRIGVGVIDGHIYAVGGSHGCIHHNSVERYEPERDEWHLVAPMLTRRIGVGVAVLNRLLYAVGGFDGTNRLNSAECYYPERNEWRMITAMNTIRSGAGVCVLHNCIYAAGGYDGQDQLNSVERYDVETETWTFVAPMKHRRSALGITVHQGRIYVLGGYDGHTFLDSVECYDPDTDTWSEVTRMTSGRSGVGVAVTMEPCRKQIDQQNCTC
Cardiac RTF inh: cardiac RTF calcium sensitivity inhibitors, primary screen, biochemical, IANBD-TnC fluorescence, EC70 calcium; hit rate 0.12% among 340,000; inhibition, % at 7.15 µM; IANBD-labeled cardiac RTF, Ca2+ fluorescence;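 active = inhibition above the mean inhibition of all tested compounds plus 3 SD, cut at about 17% in these data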;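 also: assay run at fixed EC70 calcium of 1.6 mM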
CRFR2-BP ag: agonists of CRF-BP/CRF-R2 complex, primary screen, cell-based, HEK293, calcium dye fluorescence, uHTS; hit rate 0.46% among 350,000; calcium dye fluorescence (FLIPR); percent of saturating CRF peptide response; activation, % at 13.2 µM;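 active = activation of at least 50%, plus an integration ratio under a set limit after plate pattern correction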;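 also: plate controls were neutral control wells without compound for no effect and CRF at EC100 for full effect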
cardiac RTF act: cardiac RTF calcium sensitivity activators, primary screen, biochemical, IANBD-TnC fluorescence, EC20 calcium; Troponin I, cardiac muscle (Homo sapiens) + Troponin T, cardiac muscle (Homo sapiens) + …; hit rate 0.24% among 340,000; IANBD-labeled TnC RTF fluorescence at EC20 calcium; 0% EC20 calcium, 100% full calcium; activation, % at 7.2 µM;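 active = activation above the mean over all tested compounds plus 3 SD, cut at about 30% in these data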;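 also: rise in fluorescence read as greater calcium sensitivity of cardiac thin filaments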
C-LANA FP: inhibitors of KSHV C-LANA binding to DNA, primary screen, biochemical, fluorescence polarization, FAM-LBS DNA, MBP-C-LANA, single point; inhibition, % at 9 µM; hit rate 0.078% among 340,000; AID 504423, 2011; Kaposi's sarcoma herpesvirus LANA C-terminal domain (residues 932-1162) DNA binding;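 active = highest replicate inhibition at or above 60% at 9 µM, even if other replicates fall short; inactive = all replicates below 60% inhibition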;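 also: 0% = neutral control wells and 100% = 4 µM acridine orange control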
CRFBP-R2 block: antagonists of CRF-BP/CRF-R2 complex, primary screen, cell-based, HEK293, calcium dye fluorescence, uHTS | CRF-induced calcium fluorescence | inhibition, % at 11.8 µM | hit rate 0.59% among 350,000;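 active = inhibition of the ligand-induced calcium signal above about 50% at the single tested concentration, limit read from the data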
Numbers without * were called inactive; nt = no result given. In the library only some 1.3% were active in any assay of this set; here they are far more common.

SMILES	Keap1 Nrf2 FP	Cardiac RTF inh	CRFR2-BP ag	cardiac RTF act	C-LANA FP	CRFBP-R2 block
CCOC(=O)c1cc2ccccc2n1CCN(CC)CC	-5.4	-1.3	74.3*	4.5	-0.9	-9.0
O=C(O)c1cnc(-c2ccccc2)nc1Sc1ccc(Cl)cc1	-3.7	-1.3	-2.5	2.7	-2.9	55.3*
CC(C)[N+]1=C2C=CC=CC=C2SC12C([N+](=O)[O-])=CC(=[N+]([O-])[O-])C=C2[N+](=O)[O-] (centres undefined)	-2.3	-1.6	-4.2	3.8	3.2	3.0
COc1cc(OC)cc(C(=O)Nc2ncc3c(n2)CC(C)CC3=O)c1 (centres undefined)	2.2	1.9	1.0	-11.5	-0.6	10.3
COc1ncnc(OC)c1NC(=O)c1ccc(F)cc1	5.9	-0.6	-0.2	4.1	0.5	5.7
COc1ccc(C(=Cc2cc(OC)c(OC)cc2[N+](=O)[O-])C(=O)O)cc1	-2.1	1.3	-2.5	3.7	0.1	-4.7
COc1ccc(-c2c(C(F)(F)F)[nH]n3c(=O)cc(-c4ccccc4)nc23)cc1	-2.0	5.8	-3.6	-9.3	0.7	70.3*
CCOc1ccc(/C=N/NC(=O)CN2CCCCCCC2)cc1	-2.3	-9.5	3.5	7.1	-1.3	56.9*
Cc1cccc(C2c3[nH]c4ccccc4c3CCN2C(=O)c2ccc(=O)[nH]c2)n1 (centres undefined)	2.8	-9.6	-2.2	5.1	-0.2	-4.2
Cc1ccc(-c2c(C)sc(NC(=O)C3C4CCC(O4)C3C(=O)O)c2C(=O)OC(C)C)cc1 (centres undefined)	2.0	-1.2	-0.5	-3.8	0.5	-16.7
O=C(CCCSc1nnc(-c2cccs2)n1CC1CCCO1)c1ccccc1 (centres undefined)	-1.0	-3.2	-0.8	12.7	0.2	17.8
ClC1(Cl)CC1Cn1c(C2CC2)nc2ccccc21 (centres undefined)	-2.7	-6.0	-1.2	-3.3	-0.2	0.5
O=C(COC(=O)c1ccc([N+](=O)[O-])o1)NCCc1ccccc1	-3.5	-8.2	0.6	4.4	0.1	8.5
Cn1nccc1C(=O)Nc1ccc2c(c1)OCCO2	-3.3	-8.7	-5.3	3.1	3.0	8.2
CNC(=O)NC(=O)C(C)Oc1ccccc1F (centres undefined)	0.4	-2.3	-3.0	0.3	0.9	4.9
O=[N+]([O-])c1ccc(N/N=C/c2c[nH]c3ccccc23)cc1	-0.1	-17.5	179.8*	15.2	1.4	-225.8
O=[N+]([O-])c1ccc(O)c(/C=N\N=C2c3ccccc3-c3ccccc32)c1	1.2	-5.9	83.8*	-4.6	0.4	73.8*
COC(=O)N/N=C(\C)c1cccs1	-1.7	0.2	0.2	1.4	-1.5	112.4*
COC(=O)C1=C(C)N(C)C(C)=C(C(=O)OC)C1c1ccc(F)c(Br)c1	-5.9	0.9	-7.7	-3.5	-0.6	54.8*
CCC(=O)n1nc(-c2ccc(Cl)cc2)nc1SC	3.1	4.7	-0.9	-1.5	0.2	2.4
CC(OC(=O)C1=COCCO1)C(=O)c1ccc(C(C)(C)C)cc1 (centres undefined)	1.6	-7.5	2.0	12.2	0.7	2.1
COc1c(Cl)cc(Cl)cc1CNc1ccc(S(N)(=O)=O)cc1	3.7	-2.5	0.3	-4.0	-1.1	58.0*
S=C(NCc1ccc(Cl)c(Cl)c1)Nc1ccc2c(c1)OCO2	-0.8	-41.0	-0.2	-2.3	1.4	69.2*
Cc1ccc(-c2nc(C(=O)NCCCN(C)C)cc3c2[nH]c2ccccc23)cc1	-6.6	2.3	0.2	2.6	-6.9	-11.4
O=C(Nc1cccc2ccccc12)N1CC=CCC1	-2.8	-15.7	0.3	4.1	-0.9	88.3*
SMILES	Keap1 Nrf2 FP	Cardiac RTF inh	CRFR2-BP ag	cardiac RTF act	C-LANA FP	CRFBP-R2 block
COC(=O)c1c(C)[nH]c(O)c1C=Nc1ccc(Oc2ccccc2)cc1	-5.9	7.8	59.3*	-3.5	0.0	-83.4
Cn1c(-c2ccc(C=O)s2)nc2c3ccccc3c3ccccc3c21	-3.5	-14.5	112.0*	81.0*	15.8	-121.9
COc1ccccc1N1CCN(c2ccc3c(c2)S(=O)(=O)c2cccc(C(=O)NCc4ccc(F)cc4)c2C3=O)CC1	nt	nt	0.1	nt	nt	5.5
CCOc1ccccc1NC(=O)CS(=O)(=O)c1cn(CC(=O)N2CCOCC2)c2ccccc12	-3.4	-9.2	-0.3	-3.6	-1.0	-5.4
O=C(CN1CCC(C(=O)c2ccc(F)cc2)CC1)NCc1ccccc1F	-6.4	8.2	-1.7	4.3	-0.1	-3.1
CC(NS(=O)(=O)c1ccc(Br)cc1)C(c1cccs1)N1CCN(C)CC1 (centres undefined)	-7.5	2.6	13.4	-0.6	-1.4	-15.6
Cc1cccc(C(=O)Nc2scc(-c3ccc(Br)cc3)c2C(=O)O)c1	-5.5	-4.3	0.5	-10.9	-1.9	50.4*
O=C(CCSc1ccc(Br)cc1)Nc1cccnc1	-0.8	6.3	-1.0	0.0	0.2	110.2*
CCC(C(=O)Nc1ccc(C)cc1)c1ccccc1 (centres undefined)	-6.3	0.5	6.7	-5.8	1.7	-9.7
C=CCN1C(=O)/C(=C2/Sc3ccc(OC)cc3N2C)SC1=Nc1ccccc1	-0.3	-7.7	3.0	-0.2	1.0	-4.8
O=C(NCCOc1ccccc1F)c1ccccc1SCc1ccc(F)cc1	-0.8	-7.2	-3.1	6.7	3.1	63.5*
O=c1oc2c(CN3CCN(CCO)CC3)c(O)ccc2cc1-c1ccccn1	-2.2	1.3	70.9*	-1.4	1.1	-14.8
Cc1ccc(O)c(NC(=S)NC(=O)Cc2ccc(Cl)cc2)c1	3.6	-5.2	178.7*	2.2	0.2	-86.8
O=C(CN1C(=O)NC2(CCCC2)C1=O)Nc1ccc(S(=O)(=O)N2CCOCC2)cc1	-6.1	-2.9	1.9	-4.4	-0.2	-11.9
CCCOc1ccc(/C=N/NC(=O)CN2CCCCC2)cc1	-1.6	-9.2	0.1	-2.6	3.4	-2.4
O=c1[nH]cccc1-c1nc2ccccc2[nH]1	-2.0	-2.1	3.3	-0.6	1.6	7.2
C[C@H]1CN([C@@H](C)CO)C(=O)Cc2cc(NS(C)(=O)=O)ccc2O[C@@H]1CN(C)Cc1ccc(Cl)c(Cl)c1	-3.8	-10.9	0.9	2.0	-0.9	55.1*
COC(=O)c1ccc(CSc2nc3c(cnn3-c3ccc(F)cc3)c(=O)[nH]2)o1	-2.7	-5.7	-0.7	4.8	0.2	51.5*
CC(NC(=O)COC(=O)c1ccc2c(=O)n3c(nc2c1)CCCCC3)c1ccccc1 (centres undefined)	-0.2	-0.3	-1.0	-2.2	-1.2	62.6*
CC(=O)N1c2ccccc2Oc2cc3ccccc3cc21	-2.8	-7.3	-0.5	1.2	-0.5	-20.0
CCc1ccc(NC(=S)NCc2ccccc2)cc1	-4.2	-4.3	-3.5	4.5	-1.0	10.1
COc1ccc2[nH]c3c(c2c1)CCNC3c1ccc([N+](=O)[O-])o1 (centres undefined)	6.2	-32.2	13.5	33.1*	22.4	-24.1
